A selection: hits, their analogues and other compounds. The true share with any hit is near 4.6%.
tim23-1 inh – tim23-1 yeast growth inhibition; inhibition, % at 20 µM; AID 463212; S. cerevisiae tim23-1 growth, BacTiter-Glo luminescence, 24 h; 330,000 compounds, 1.3% hits;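 active means growth inhibition of the mutant yeast at or above 50%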;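 further: temperature-sensitive mutant grown at 25 °C; plate controls were DMSO-treated mutant yeast for no effect and medium wells lacking yeast for full effect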
SKKanGAS inh – inhibitors of SKKanGAS S. pyogenes growth in kanamycin (SK-promoter or general growth effect) | BacTiter-Glo, 6 h | inhibition, % at 7.5 µM | 300,000 compounds, 1.3% hits | AID 1662;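 active means mean replicate score, as percent of positive control median, at least 50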;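 further: strain carries kanamycin resistance gene driven by streptokinase promoter and grows in 40 µg/ml kanamycin; loss of luminescence reflects streptokinase promoter inhibition or plain growth inhibition; 0% = median of DMSO wells and 100% = positive control at its reference dose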
TIM10 inh – TIM10 yeast growth inhibition; S. cerevisiae TIM10 strain growth, BacTiter-Glo luminescence, 24 h; inhibition, % at 10 µM; 330,000 compounds, 1.4% hits;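 active means inhibition of 40% or more at the single tested concentration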;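 further: wild-type TIM10 isogenic control strain grown at permissive 25 °C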
NALP3 yeast inh – NALP3 inhibition in yeast | Yeast reconstituted NLRP3/ASC/caspase-1, beta-gal luminescence, 24 h | inhibition, % at 10 µM | 330,000 compounds, 0.39% hits | AID 2825;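 active means inhibition of 50% or more; inactive means inhibition below 50%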;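 further: plate controls were induced DMSO wells for no effect and uninduced yeast grown without galactose for full effect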
tim10-1 inh – growth inhibitors of tim10-1 mutant yeast; S. cerevisiae tim10-1 ts strain growth, BacTiter-Glo, 24 h; inhibition, % at 20 µM; 330,000 compounds, 2.2% hits;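 active means inhibition of at least 40%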;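 further: mutant grown at 25 °C; 0% = DMSO wells with yeast and 100% = wells holding no yeast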
PfHsp90 set2 – growth inhibition of yeast expressing Plasmodium Hsp90 | inhibition, % at 9.4 µM | 310,000 compounds, 0.32% hits | S. cerevisiae expressing PfHsp90, BacTiter-Glo ATP, 48 h; yeast lacking PDR1 and PDR3 efflux regulators;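 active means every replicate shows inhibition above about 80%, whatever the replicate mean, limit read from the data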;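 further: 0% = DMSO neutral controls and 100% = 20 µM radicicol positive controls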
Starred values were filed as active, the others as inactive; / = no result given; ! = not confirmed by another sample.

SMILES	tim23-1 inh	SKKanGAS inh	TIM10 inh	NALP3 yeast inh	tim10-1 inh	PfHsp90 set2
Cc1nnc(SCC2=C(C(=O)O)N3C(=O)C(NC(=O)c4cc(F)c(F)cc4Cl)C3SC2)s1 (configuration not stated)	12	109*	16	14	12	16
COc1cccc(-n2c(C)cc(/C=C3/C(=N)N4C(=NC3=O)SN=C4S(C)(=O)=O)c2C)c1	22	69*	31	-3	14	0
CN1CCN(c2ccc(NC(=S)NC(=O)c3cccc4ccccc34)cc2)CC1	-3	5	3	24	-3	23
Cn1c(O)c(/C=N/NC(=O)c2cc3ccccc3cc2O)c2ccccc21	20	104*	1	4	-3	-16
CCNC(=O)CN1C(=O)NC(Cc2ccccc2)(Cc2ccccc2)C1=O	2	5	-14	11	-1	/
CN(C(=O)CSc1nnnn1-c1ccc(O)cc1)C1CCCCC1	1	/	1	3	8	20
O=C(O)c1ccc(-c2cccc([N+](=O)[O-])c2)o1	2	-3	-7	8	-16	-5
CC(C)(C)c1ccc(OCCCC(=O)NC2=NCCS2)cc1	15	62*	11	35	30	-8
O=C(O)COc1ccc(/C=N/Nc2nc(Nc3ccccc3)nc(N3CCCCC3)n2)cc1	17	57*	19	6	29	20
Cc1ccc(/C=C2/Sc3ccc(C(=O)N4CCN(c5ccccn5)CC4)cc3NC2=O)cc1	11	67*	3	29	21	-1
O=[N+]([O-])c1ccc(NC(c2ccccc2)c2ccc3cccnc3c2O)cc1 (configuration not stated)	/	/	/	/	/	113*
CCC1CCC/C1=N\NC(=O)c1ccoc1C (configuration not stated)	-4	/	0	7	-12	-2
O=C(CCN1C(=O)/C(=C/c2cccs2)SC1=S)NC1=NCCS1	/	/	/	/	/	106*
Cc1cc(NC(=O)c2ccc(C)s2)n(-c2nc3ccccc3[nH]2)n1	-3	52*	29	14	13	-37
CC(=O)c1cccc(NC(=O)CSc2nnc(-c3ccncc3)o2)c1	-4	/	5	1	-11	/
CCSc1nc2sc3c(c2c(=O)[nH]1)CC(C)(CC)OC3 (configuration not stated)	-16	0	-9	-12	2	/
COc1ccc(/C=C/C(=O)NC(=S)NNC(=O)c2cccnc2)cc1	-4	60*	19	17	22	38
O=c1c2ccccc2oc2ccc(NCCCN3CCOCC3)cc12	29	-8	10	11	26	2
CC1CCCC(NC(=O)COC(=O)[C@@H](NC(=O)c2ccccc2Cl)C(C)C)C1C (some centres not stated)	16	/	7	7	5	-28
CCOC(=O)c1cccc(N2C(N)=NC(N)=NC2(C)C)c1	-9	91*	-23	9	-5	-56
O=C1c2cccc3cccc(c23)C(=O)N1c1nccs1	-4	3	5	-5	8	/
Cc1nnc(SCC2=C(C(=O)O)N3C(=O)[C@@H](NC(=O)Cn4cnnn4)[C@H]3SC2)s1	0	105*!	5	11	2	-6
CCN(CC)c1ccc(/C=N/N2C(C)CCCC2C)c(O)c1 (configuration not stated)	33	27	21	22	-4	-8
Oc1ccc(C2=NN(c3ccccc3)C(c3ccc(F)cc3)C2)cc1 (configuration not stated)	26	81*	12	9	-4	120*
O=C(NC1CCCCC1)NC1C2CC3CC(C2)CC1C3 (configuration not stated)	28	54*	16	20	26	-23
SMILES	tim23-1 inh	SKKanGAS inh	TIM10 inh	NALP3 yeast inh	tim10-1 inh	PfHsp90 set2
O=C(CSc1nc2ccccc2o1)Nc1ccccc1N1CCCCCC1	19	59*	0	-7	36	-15
O=C(OCC(=O)N1CCN(C(=O)c2ccco2)CC1)c1cc(-c2ccccc2)nc2ccccc12	40	-3	9	9	2	101*
Cc1nnc(SCC2=C(C(=O)O)N3C(=O)C(NC(=O)Cn4cnnn4)C3SC2)s1 (configuration not stated)	-11	106*	5	22	-5	-26
CN(C)c1nc(C(=O)O)nc(N2CCOCC2)n1	12	2	-19	6	-15	-23
COc1ccc(NC(=S)N2CCN(C(=O)c3ccco3)CC2)cc1OC	-4	1	1	11	-16	-3
CCCN(CC(=O)Nc1ccccc1OC)C(=O)c1nc2nc(C)ccn2n1	2	/	5	16	3	10
C/C(=N\Nc1ncnc2sc(C)c(C)c12)c1ccccn1	27	-8	14	23	-1	104*
COc1c(Cl)cc(Cl)cc1CNCCO	-1	5	8	-2	3	17
C(=N\Nc1nc2ccccc2[nH]1)/c1c[nH]c2ccccc12	-33	64*	-8	10	-5	17
CCN1CCN(C(=O)c2ccc(N3CC4CC(C3)c3cccc(=O)n3C4)c(NC(=O)c3cc(OC)cc(OC)c3)c2)CC1 (configuration not stated)	10	-7	-12	8	9	-17
O=C(Nc1ccccc1C(=O)O)c1cccc(NC(=O)c2ccc(Br)o2)c1	11	83*	1	4	5	9
COc1cccc(C2C3=C(N=c4s/c(=C\c5ccc(OCC(=O)O)cc5)c(=O)n42)c2ccccc2CC3)c1 (configuration not stated)	13	102*	12	15	22	/
COc1cc(OC)cc(C(=O)NNC(=O)CCNC(=O)c2ccc(Br)cc2)c1	2	/	5	12	1	-7
O=C(Nc1nc(-c2ccccn2)cs1)C1CC1	16	51*	3	14	23	-10
CSc1cnn(Cc2ccccc2)c(=O)c1SCc1ccccc1	/	68*	/	/	/	-15
CC1(C)CC2=C(CO1)C(=S)NC(c1ccccc1)N2CC1CCCO1 (configuration not stated)	1	5	-2	10	0	24
CCOc1ccc2nc(NC(=O)CSc3ccc(Cl)cc3)sc2c1	12	14	26	11	5	-23
CCCNCc1cc(OC)c(OCc2ccccc2)cc1Br	24	6	-10	8	17	-6

Assay outcomes deposited in PubChem BioAssay by several laboratories.
